In ChEMBL document CHEMBL3988442, “University of Dundee, Small-Polar-MMV Screening Library” (2021) one finds Percent Effect data, which are given here for 11 compounds.

For some of these results: Potency and affinity values are given separately.

Common to all, as to design: scale not given: direction of the effect not stated beside the values
Assay [1] addresses Protein translocase subunit SecA (Escherichia coli (strain K12)) (UniProt P10408). Nature of the assay: Assay to Identify E. coli SecA ATPase Inhibitors. In kind it is functional. As to conditions: 30 µM.
Assay [2] deals with T1, Ubiquitin-activating enzyme e1, putative (Leishmania donovani (strain BPK282A1)) (UniProt E9BSI1).
T1 sequence (whole entry): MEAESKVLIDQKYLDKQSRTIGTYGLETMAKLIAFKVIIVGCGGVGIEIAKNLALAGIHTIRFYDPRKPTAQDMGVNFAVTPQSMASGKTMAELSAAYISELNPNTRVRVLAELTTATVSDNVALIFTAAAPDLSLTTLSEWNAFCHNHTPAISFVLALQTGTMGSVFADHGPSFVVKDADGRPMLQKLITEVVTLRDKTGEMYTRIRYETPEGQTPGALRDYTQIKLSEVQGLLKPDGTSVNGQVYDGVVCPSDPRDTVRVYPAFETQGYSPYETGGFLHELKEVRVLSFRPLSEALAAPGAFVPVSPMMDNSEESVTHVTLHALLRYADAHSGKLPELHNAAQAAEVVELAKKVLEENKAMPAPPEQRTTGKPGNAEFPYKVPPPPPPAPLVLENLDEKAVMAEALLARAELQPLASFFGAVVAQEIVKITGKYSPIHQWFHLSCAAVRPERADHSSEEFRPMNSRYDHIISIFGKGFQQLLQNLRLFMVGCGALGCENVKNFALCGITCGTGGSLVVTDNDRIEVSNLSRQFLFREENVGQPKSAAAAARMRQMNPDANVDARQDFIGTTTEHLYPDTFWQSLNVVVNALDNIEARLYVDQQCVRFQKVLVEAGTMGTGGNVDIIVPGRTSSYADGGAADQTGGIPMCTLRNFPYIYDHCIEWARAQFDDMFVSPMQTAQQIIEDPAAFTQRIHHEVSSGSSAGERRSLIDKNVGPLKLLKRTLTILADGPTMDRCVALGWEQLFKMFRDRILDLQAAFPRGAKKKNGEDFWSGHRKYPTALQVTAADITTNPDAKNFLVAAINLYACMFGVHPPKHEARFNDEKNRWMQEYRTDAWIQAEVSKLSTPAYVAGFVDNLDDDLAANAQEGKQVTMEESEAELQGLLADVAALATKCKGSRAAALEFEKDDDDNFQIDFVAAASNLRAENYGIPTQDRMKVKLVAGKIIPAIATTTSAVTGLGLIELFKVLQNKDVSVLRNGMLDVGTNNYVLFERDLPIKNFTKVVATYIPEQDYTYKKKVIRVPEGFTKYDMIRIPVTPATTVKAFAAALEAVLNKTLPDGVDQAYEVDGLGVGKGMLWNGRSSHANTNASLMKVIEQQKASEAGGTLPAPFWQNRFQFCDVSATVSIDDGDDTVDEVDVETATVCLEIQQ
Nature of the assay: Leishmania donovani Ubiquitin Activating Enzyme (LdE1). In kind it is functional. As to conditions: 30 µM.

Assay [3] addresses AMP-activated protein kinase, AMPK (Homo sapiens) (UniProt P54646+O43741+P54619+Q9UGJ0+Q9Y478+Q13131+Q9UGI9). Nature of the assay: AMP-dependent Kinase enzyme assay. An in vitro enzyme assay that detects ADP turnover that is directly proportional to AMPK activity. This uses naive AMPK that is activated during the assay with MK-8722. Type of assay: functional. As to conditions: 30 µM.

Assay [4] addresses Sialic acid-binding Ig-like lectin 9 (Homo sapiens) (UniProt Q9Y336). Nature of the assay: Hs-Siglec9 ALPHAscreen SOP 20170721. As to conditions: 10 µM.
The next assay deals with Trypanosoma cruzi. Nature of the assay: Trypanosoma cruzi phosphomannomutase and mannose-1-phosphate guanylyltransferase assay. In kind it is functional. As to conditions: 10 µM.
Assay [5] concerns the target T2, Arginase-2, mitochondrial (Homo sapiens) (UniProt P78540).
T2 sequence (whole entry): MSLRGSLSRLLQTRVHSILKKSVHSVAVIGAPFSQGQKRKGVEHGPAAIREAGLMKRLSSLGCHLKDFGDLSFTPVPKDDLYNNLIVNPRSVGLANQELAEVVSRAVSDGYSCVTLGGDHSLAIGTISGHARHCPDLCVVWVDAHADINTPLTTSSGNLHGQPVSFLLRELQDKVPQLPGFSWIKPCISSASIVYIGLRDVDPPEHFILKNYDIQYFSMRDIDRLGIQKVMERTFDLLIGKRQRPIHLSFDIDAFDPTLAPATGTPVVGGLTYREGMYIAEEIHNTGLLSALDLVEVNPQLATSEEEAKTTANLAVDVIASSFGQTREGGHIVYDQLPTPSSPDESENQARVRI
Nature of the assay: in vitro enzyme assay to detect the production of urea directly proportional to the activity of Arginase II. Further: in the data most compounds retested in dose-response had high values. Type of assay: functional. As to conditions: 33.3 µM.

For assay [6], the target named is T3, Proteasome subunit beta (Trypanosoma cruzi) (UniProt O96673).
T3 sequence (whole entry): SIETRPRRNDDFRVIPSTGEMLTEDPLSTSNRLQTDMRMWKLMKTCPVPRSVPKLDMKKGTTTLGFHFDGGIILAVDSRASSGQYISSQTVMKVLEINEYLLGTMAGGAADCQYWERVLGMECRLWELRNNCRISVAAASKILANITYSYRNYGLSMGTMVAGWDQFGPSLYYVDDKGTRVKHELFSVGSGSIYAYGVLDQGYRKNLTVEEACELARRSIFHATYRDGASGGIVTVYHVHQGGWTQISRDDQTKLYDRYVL
Nature of the assay: Trypanosoma cruzi proteasome chymotrypsin-like activity (TcProtChymo) assay. Further: in the data most compounds retested in dose-response had high values. Type of assay: functional. Conditions: 9.37 µM.

For a further assay, the species on record is Homo sapiens. Nature of the assay: To identify inhibition of the IFN signalling (Jak-Stat) pathway via expression of an eGFP reporter gene under the control of an IFN-stimulated response element (ISRE) containing MxA promoter. In kind it is functional. Conditions: 30 µM. (In general: Reporter assays use an easily measured gene product as a stand-in for the process of interest.)

Assay [7] has as its target T4, Tyrosyl-tRNA synthetase, putative (Trypanosoma cruzi (strain CL Brener)) (UniProt Q4DSP6).
T4 sequence (whole entry): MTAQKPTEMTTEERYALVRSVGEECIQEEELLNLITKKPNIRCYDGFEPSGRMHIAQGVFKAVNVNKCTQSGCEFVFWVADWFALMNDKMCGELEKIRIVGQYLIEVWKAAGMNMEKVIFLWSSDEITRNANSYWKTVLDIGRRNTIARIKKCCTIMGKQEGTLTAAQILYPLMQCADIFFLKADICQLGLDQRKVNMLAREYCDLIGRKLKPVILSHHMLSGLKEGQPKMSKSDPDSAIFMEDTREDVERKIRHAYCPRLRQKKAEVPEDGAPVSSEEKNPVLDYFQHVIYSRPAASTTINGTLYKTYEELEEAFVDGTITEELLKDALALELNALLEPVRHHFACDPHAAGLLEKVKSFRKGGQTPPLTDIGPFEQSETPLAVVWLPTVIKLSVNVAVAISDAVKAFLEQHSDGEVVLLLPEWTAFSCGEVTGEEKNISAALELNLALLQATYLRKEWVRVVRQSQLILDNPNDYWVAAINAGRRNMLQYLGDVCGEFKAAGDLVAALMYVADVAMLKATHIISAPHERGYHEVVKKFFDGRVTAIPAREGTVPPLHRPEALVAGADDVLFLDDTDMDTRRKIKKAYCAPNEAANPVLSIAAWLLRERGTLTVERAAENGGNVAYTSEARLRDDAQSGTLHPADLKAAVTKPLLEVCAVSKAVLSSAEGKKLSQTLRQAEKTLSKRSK
Nature of the assay: Trypanosoma cruzi tyrosyl tRNA synthetase (TcYRS) _High Tyrosine SOP. Further: in the data most compounds retested in dose-response had high values. As to conditions: 30 µM. In kind it is functional.

Assay [8] addresses T4, Tyrosyl-tRNA synthetase, putative (Trypanosoma cruzi (strain CL Brener)). Nature of the assay: Trypanosoma cruzi tyrosyl tRNA synthetase (TcYRS) SOP. In kind it is functional. Conditions: 30 µM.
The target of assay [9] is Chromo domain-containing protein 1 (Saccharomyces cerevisiae (strain ATCC 204508 / S288c) (Baker's yeast)) (UniProt P32657). Nature of the assay: ScCHD-1 Enzyme Inhibition Assay. Further: in the data most compounds retested in dose-response had high values. In kind it is functional. As to conditions: 30 µM.
Sequence of Chromo domain-containing protein 1 (Saccharomyces cerevisiae (strain ATCC 204508 / S288c) (Baker's yeast)) (P32657 whole entry, the tested form may be a part): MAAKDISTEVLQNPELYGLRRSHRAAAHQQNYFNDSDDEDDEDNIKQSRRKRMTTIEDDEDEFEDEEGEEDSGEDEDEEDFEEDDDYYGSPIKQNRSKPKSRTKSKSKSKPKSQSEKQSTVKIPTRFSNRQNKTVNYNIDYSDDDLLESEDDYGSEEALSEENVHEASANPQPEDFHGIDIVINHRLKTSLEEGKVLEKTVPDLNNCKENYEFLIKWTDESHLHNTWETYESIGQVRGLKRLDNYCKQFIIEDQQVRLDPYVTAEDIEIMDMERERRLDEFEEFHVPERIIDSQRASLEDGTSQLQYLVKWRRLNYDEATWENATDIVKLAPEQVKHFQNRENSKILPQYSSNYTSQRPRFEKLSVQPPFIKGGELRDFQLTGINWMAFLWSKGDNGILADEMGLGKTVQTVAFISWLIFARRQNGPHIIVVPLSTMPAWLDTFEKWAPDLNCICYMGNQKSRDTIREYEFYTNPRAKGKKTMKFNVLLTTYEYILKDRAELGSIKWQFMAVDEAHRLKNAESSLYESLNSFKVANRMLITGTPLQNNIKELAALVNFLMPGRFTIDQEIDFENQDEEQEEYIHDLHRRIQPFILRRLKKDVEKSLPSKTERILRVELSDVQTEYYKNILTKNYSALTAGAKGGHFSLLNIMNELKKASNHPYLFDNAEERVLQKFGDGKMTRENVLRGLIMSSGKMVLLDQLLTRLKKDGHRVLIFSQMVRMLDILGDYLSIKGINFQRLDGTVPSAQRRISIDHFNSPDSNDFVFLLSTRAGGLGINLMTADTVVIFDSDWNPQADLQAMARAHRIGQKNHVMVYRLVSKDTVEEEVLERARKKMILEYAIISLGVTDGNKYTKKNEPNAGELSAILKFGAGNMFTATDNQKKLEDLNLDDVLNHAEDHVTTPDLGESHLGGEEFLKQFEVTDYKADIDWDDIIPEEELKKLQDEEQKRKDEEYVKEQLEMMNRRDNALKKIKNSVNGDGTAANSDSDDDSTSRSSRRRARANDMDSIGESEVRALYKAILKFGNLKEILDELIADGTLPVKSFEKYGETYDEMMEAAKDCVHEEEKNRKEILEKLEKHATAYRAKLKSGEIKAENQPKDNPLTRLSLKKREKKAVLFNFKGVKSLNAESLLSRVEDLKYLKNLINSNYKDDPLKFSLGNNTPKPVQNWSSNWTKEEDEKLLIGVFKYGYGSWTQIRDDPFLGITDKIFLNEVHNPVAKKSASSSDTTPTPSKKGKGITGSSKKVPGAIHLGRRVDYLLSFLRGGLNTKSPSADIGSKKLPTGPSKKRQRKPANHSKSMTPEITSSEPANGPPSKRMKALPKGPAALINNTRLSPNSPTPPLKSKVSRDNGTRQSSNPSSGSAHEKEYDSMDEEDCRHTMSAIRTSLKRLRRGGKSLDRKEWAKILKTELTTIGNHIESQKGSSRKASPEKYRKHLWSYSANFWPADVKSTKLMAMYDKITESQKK

Sequence of Sialic acid-binding Ig-like lectin 9 (Homo sapiens) (Q9Y336 whole entry): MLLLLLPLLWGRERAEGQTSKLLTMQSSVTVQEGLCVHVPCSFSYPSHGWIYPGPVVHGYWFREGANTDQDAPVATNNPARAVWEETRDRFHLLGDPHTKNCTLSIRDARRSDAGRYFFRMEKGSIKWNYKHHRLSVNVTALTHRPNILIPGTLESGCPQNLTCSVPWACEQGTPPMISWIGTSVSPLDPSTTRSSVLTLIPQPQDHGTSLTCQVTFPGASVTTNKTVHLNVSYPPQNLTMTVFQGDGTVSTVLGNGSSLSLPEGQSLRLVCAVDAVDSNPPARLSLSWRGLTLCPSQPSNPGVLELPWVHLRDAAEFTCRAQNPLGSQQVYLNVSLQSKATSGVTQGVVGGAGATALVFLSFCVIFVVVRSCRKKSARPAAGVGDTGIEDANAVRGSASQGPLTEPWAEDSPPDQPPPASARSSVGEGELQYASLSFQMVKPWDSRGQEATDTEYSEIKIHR
Sequence of Protein translocase subunit SecA (Escherichia coli (strain K12)) (P10408 whole entry): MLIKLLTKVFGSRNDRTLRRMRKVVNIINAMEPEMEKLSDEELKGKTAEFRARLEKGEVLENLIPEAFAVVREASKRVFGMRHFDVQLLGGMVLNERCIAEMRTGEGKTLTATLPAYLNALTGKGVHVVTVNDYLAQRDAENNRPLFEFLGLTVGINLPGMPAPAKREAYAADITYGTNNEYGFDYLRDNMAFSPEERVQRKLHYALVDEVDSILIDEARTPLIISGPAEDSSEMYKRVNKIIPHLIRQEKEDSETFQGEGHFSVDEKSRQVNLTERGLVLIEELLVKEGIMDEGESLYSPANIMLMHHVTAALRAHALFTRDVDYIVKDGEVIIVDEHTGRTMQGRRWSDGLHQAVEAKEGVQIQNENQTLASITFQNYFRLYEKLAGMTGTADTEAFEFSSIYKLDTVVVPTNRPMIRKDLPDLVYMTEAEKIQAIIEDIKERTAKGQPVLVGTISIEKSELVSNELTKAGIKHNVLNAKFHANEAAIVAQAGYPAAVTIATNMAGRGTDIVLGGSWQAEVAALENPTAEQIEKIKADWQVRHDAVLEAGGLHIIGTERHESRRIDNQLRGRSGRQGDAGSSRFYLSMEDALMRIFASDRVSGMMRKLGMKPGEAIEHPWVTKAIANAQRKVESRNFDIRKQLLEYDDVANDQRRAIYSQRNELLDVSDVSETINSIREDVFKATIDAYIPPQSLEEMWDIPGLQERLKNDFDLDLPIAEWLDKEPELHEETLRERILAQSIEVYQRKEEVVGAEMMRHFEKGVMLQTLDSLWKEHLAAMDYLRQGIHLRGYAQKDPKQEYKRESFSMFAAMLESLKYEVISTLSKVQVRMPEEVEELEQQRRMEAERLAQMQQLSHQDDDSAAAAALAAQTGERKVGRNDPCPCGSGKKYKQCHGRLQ

Regarding `COc1ccccc1CC(=O)NCCCN1CCCC1C(=O)N(C)C` (stereo unspecified), the Percent Effect is -0.00806% in [1]; 8.22% in assay [2]; -2.99% in assay [3]; 6.95% in assay [4]; 2.35% in the assay on Trypanosoma cruzi; 8.64% in [5]. The Percent Effect in assay [6] was 18.6%; in the assay filed under Homo sapiens it was -15.4%; in assay [7], 6.45%; in assay [8], -2.5%; in assay [9], -6.6%.
Regarding `Cc1ccc(N2CCN(C(=O)COc3nccc(C)n3)CC2)nn1`, the Percent Effect in assay [1] is -4.66%; in assay [2], 21.9%; in [3], -13.9%; in assay [4], 17.7%; with Trypanosoma cruzi, 7.44%; in assay [5], 6.36%. The Percent Effect is 11.4% in [6]; 16% in the assay filed under Homo sapiens; 7.53% in assay [7]; 17.5% in assay [8]; -9.03% in [9].
Regarding `CC(NC(=O)NCC1(c2ccccc2)CCC1)c1nncn1C` (stereo unspecified), the Percent Effect in [1] is -3.15%; in [2], 13.2%; in [3], -7.01%; in assay [4], -5.58%; with Trypanosoma cruzi it was -5.7%; in assay [5], 8.63%. Further, the Percent Effect in [6] is 5.67%; in the assay listed under Homo sapiens it was -2.94%; in assay [7], 5.42%; in [8], 16.1%; in assay [9], -6.58%.
`Cc1cc(F)ccc1OC1(C(=O)O)CCN(Cc2ccncc2)CC1`: the Percent Effect in assay [1] is -4.32%; in assay [2], 16%; in assay [3] it was -6.71%; in assay [4] it was 19.8%; in the assay on Trypanosoma cruzi it was 3.21%; in assay [5] it was 13.5%. Besides, the Percent Effect in [6] is 11.7%; in the assay filed under Homo sapiens it was 10%; in [7], 10.4%; in [8], 21%; in [9] it was -4.33%.
`CC(C)N(C)C(=O)C1=NOC2(CCN(C(=O)c3ccccn3)C2)C1` (stereo unspecified): the Percent Effect was 3.88% in assay [1]; 2.74% in assay [2]; -0.462% in assay [3]; 5.09% in assay [4]; -5.95% in the assay on Trypanosoma cruzi; -3.59% in assay [5]. Also, the Percent Effect stood at 17.9% in assay [6]; 5.05% in the assay filed under Homo sapiens; 5.21% in [7]; 16.1% in [8]; 2.42% in assay [9].
Take `COc1ccc(OCCNCCn2cccn2)cc1`: the Percent Effect in assay [1] was 1.21%; in assay [2] it was 1.27%; in [3], -2.53%; in assay [4], 10.8%; in the assay on Trypanosoma cruzi it was -1.95%; in assay [5] it was 7.1%. The Percent Effect is 6.69% in [6]; 6.41% in the assay filed under Homo sapiens; -1.04% in [7]; 2.53% in [8]; -1.82% in assay [9].
Turning to `CCc1nc(CN2CCN(C(=O)c3cnccn3)CC2)cs1`, the Percent Effect in assay [1] is -2.42%; in [2], 5.41%; in [3], -4.67%; in assay [4], 12.2%; with Trypanosoma cruzi, 4.92%; in assay [5], -5.73%. Further, the Percent Effect in [6] is 15.3%; in the assay filed under Homo sapiens, 11.6%; in assay [7], 1.98%; in assay [8], 11%; in assay [9] it was -2.71%.
`O=C(NCc1cn2c(n1)CN(CC1CCOCC1)CC2)C1CCC1`: the Percent Effect in assay [1] was -8.08%; in assay [2], -2.7%; in assay [3], 4.27%; in assay [4], 1.46%; in the assay on Trypanosoma cruzi it was -2.73%; in [5], -1.25%. Besides, the Percent Effect in [6] is 12.9%; in the assay filed under Homo sapiens, 5.25%; in assay [7], 2.97%; in assay [8], 1.22%; in assay [9], -0.655%.
In the case of `CCc1cc(N2CCSCC2)n2nc(C)c(C)c2n1`, the Percent Effect in assay [1] was -2.37%; in [2] it was 5.33%; in assay [3] it was 2.1%; in assay [4] it was 4.26%; in the assay on Trypanosoma cruzi it was -4.97%; in assay [5], 1.04%. Besides, the Percent Effect was 26.7% in [6]; 15.8% in the assay filed under Homo sapiens; -2.73% in [7]; 6.17% in [8]; -6.13% in [9].
Regarding `O=C(NCc1ccco1)[C@H]1C[C@H]2OCC[C@H]2N(C(=O)c2ccncc2)C1`, the Percent Effect in [1] was -2.12%; in [2] it was -2.67%; in assay [3], 11.1%; in assay [4], 21.8%; in the assay with Trypanosoma cruzi, 0.193%; in assay [5], -50%. In addition, the Percent Effect in assay [6] is 7.18%; in the assay filed under Homo sapiens, -21.2%; in assay [7] it was 3.12%; in assay [8] it was 2.5%; in [9], -1.86%.
Take `Cc1cc(NC(=O)NCC(C)O)n(C)n1` (stereo unspecified): the Percent Effect in [1] was -5.54%; in assay [2], 10.5%; in assay [3], -8.37%; in [4], 7.06%; with Trypanosoma cruzi, 5.64%; in assay [5], 0%. The Percent Effect was 12.2% in assay [6]; -5.12% in the assay listed under Homo sapiens; 2.45% in assay [7]; 12.2% in assay [8]; -14.2% in [9].
